Many of the other results were omitted from the sample, so hits are more common in it than they were.
KDM5B inh: blocks human KDM5B histone demethylase activity | Q9UGL1 | KDM5B demethylase, FDH-coupled NADH fluorescence (FDH is formaldehyde dehydrogenase) | Potency, µM (doses to about 57.7 µM), usual class: inhibitors | hit rate 2.6% among 220,000 | AID 1347165; active = well fitted inhibition curve with a large enough effect; note: 0% is about no effect; nearly all actives have a fitted effect of over 70% in size
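Coupled FDH/NAD⁺ fluorescence readout. KDM5BΔAP 200 nM final; compound titration, 10 min RT preincubation; substrate mix 12.5 µM H3K4me3, 25 µM 2-OG, 50 µM Fe(II), 100 µM ascorbate, 0.25 mM NAD⁺, 0.25 U/mL FDH; ΔRFU over 30 min.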
An asterisk follows results filed as active. Potency is the fitted concentration of half-maximal effect.

`CCc1ccc2oc(-c3ccc(NC(=O)c4ccc([N+](=O)[O-])o4)cc3)nc2c1` gave KDM5B inh inactive.
For O=C(NCc1ccccc1)c1ccccc1OC1CN(Cc2ccc(F)cc2)C1 the results were KDM5B inh inactive.
Screening Cc1cccc(Nc2nc(N)c(C(=O)c3ccc(Cl)cc3)s2)c1C returned KDM5B inh inactive.
`O=C(NCc1cccnc1)c1ccc2ccccc2c1` gave KDM5B inh inactive.
Cc1cc(C)cc(NC(=O)CC(=O)N2CCN(C)C3(CCN(C)CC3)C2)c1 was read as KDM5B inh inactive.
Screening CCNC(=O)NC(=O)C(C)Sc1nc(-c2ccco2)nc2ccccc12 (centres undefined) returned KDM5B inh inactive.
Screening O=C(Nc1nn2c(-c3ccccc3)nnc2s1)c1ccccc1F returned KDM5B inh inactive.
`COC(=O)c1ccc(OCCOc2ccc(F)cc2)c(OC)c1` gave KDM5B inh inactive.
For O=C(O)c1ccccc1-n1cccc1 the results were KDM5B inh inactive.
`O=C(NCc1ccc(F)cc1)Nc1cccc(-c2ccc(N3CCOCC3)nn2)c1` gave KDM5B inh inactive.
For COCc1ccccc1-c1nccc2c(=O)cc(-c3cnn(C)c3)oc12 the results were KDM5B inh 35µM*.
Screening CCCOc1c(CN)cccc1OC returned KDM5B inh inactive.
`CCc1ccc(CN2CCC3(Cc4ccccc4CNC3=O)C2)cc1` (centres undefined) gave KDM5B inh inactive.
Screening c1ccc(C2=NOC3(CCN(Cc4c[nH]c5ccccc45)CC3)C2)cc1 returned KDM5B inh inactive.
`COC(=O)[C@@H](C)NC(=O)NCCCCCO` gave KDM5B inh inactive.
O=C(NCCc1c[nH]c2ccccc12)c1cc2ccccc2[nH]1 was read as KDM5B inh inactive.
CCc1ccc(N2CC(c3noc(-c4ccccc4F)n3)CC2=O)cc1 (centres undefined) was read as KDM5B inh inactive.
Screening CCCOc1ccc(CCNC(=O)C2NCCc3[nH]cnc32)cc1OC (centres undefined) returned KDM5B inh inactive.
For Cc1noc(C)c1-c1cc2c(c(-c3ccc(CO)cc3)c1)C(=O)N(C)C2 the results were KDM5B inh inactive.
COc1ccc(-c2noc([C@@H]3CCCN3C(=O)c3cccc(C)c3)n2)cc1OC was read as KDM5B inh inactive.
`CCCC(C)N1CC2(CCN(C(=O)c3ccc(C(C)=O)s3)CC2)OC1=O` (centres undefined) gave KDM5B inh inactive.
For FC(F)Sc1ccc(NC(=S)NCCCc2ccccc2)cc1 the results were KDM5B inh inactive.
`O=C(Cn1nc(-c2ccc(F)cc2)ccc1=O)N1CCc2ccccc2C1` gave KDM5B inh inactive.
Screening CCN(CC)C(=O)c1c(C)sc2ccn(Cc3ccc(F)cc3)c(=O)c12 returned KDM5B inh 25µM*.
`N#Cc1cccc(CN2CCOC[C@H]2c2ncc(-c3ccc(Cl)s3)[nH]2)c1` gave KDM5B inh inactive.
Screening COCCOC1CCN(C(=O)NCc2ccccc2)CC1 returned KDM5B inh inactive.
For CC(C)OCc1ccc(CNC(=O)CC(C)c2ccccc2)cc1 (centres undefined) the results were KDM5B inh inactive.
For Fc1ccccc1-c1nnc([C@H]2CCN(C3CCOCC3)C2)o1 the results were KDM5B inh inactive.
CN(C)c1ccc(C(N)=S)cc1 was read as KDM5B inh inactive.
`COCC(=O)N[C@H]1C[C@H]2C(=O)Nc3ccc(/C=C/c4ccccc4)cc3C(=O)N2C1` gave KDM5B inh inactive.
`CC(C)n1c(SCCCn2c(=O)c3c(ncn3C)n(C)c2=O)nc2ccccc21` gave KDM5B inh inactive.
O=C(CCC1CCCC1)NC1CCCc2ccccc21 (centres undefined) was read as KDM5B inh inactive.
Screening CCn1ncc(C(=O)N[C@@H]2CN(c3ncccn3)C[C@H]2CN(C)C)c1C returned KDM5B inh 25µM*.
`Cc1ccc(C(=O)NCCc2cccnc2)cc1` gave KDM5B inh inactive.
Cc1ccc(NC(=O)Cn2c(-c3ccc(Cl)cc3)nc(C)c(CCO)c2=O)cc1 was read as KDM5B inh inactive.
Screening COc1ccc2nc3n(c2c1)[C@@H](CNCc1ccc(S(C)(=O)=O)cc1)COC3 returned KDM5B inh inactive.
CCCN1C(=O)c2[nH]nc(-c3c(C)cc(C)cc3O)c2C1c1ccc(OC)cc1 (centres undefined) was read as KDM5B inh inactive.
For O=C(O)c1ccc(COc2cccc(Cl)c2Cl)o1 the results were KDM5B inh inactive.
For COc1ccc(OC)c(-c2cc(C(=O)O)c3ccc(C)c(C)c3n2)c1 the results were KDM5B inh inactive.
COCCCNC(=O)CSc1nc(-c2ccc(OC)cc2)[nH]c1-c1ccc(OC)cc1 was read as KDM5B inh inactive.
COc1ccc(-c2cc(N3CCN(C(=O)Cc4cccc(C)c4)CC3)n[nH]2)cc1 was read as KDM5B inh inactive.
O=C(CCC(=O)c1cccs1)Nc1ccccc1N1CCCCC1 was read as KDM5B inh inactive.
Screening CC1CCC2(CC1)NC(=O)N(NC(=O)CSc1ncnc3ccccc13)C2=O (centres undefined) returned KDM5B inh inactive.
Screening O=C(NC1CC1)c1cc(-c2ccccc2C(F)(F)F)nc2onc(C3CCNC3)c12 (centres undefined) returned KDM5B inh inactive.
`CCN(CC)c1cc(CCC(=O)NCCN2CCCCCC2)ccn1` gave KDM5B inh 28µM*.
CCCc1nc(SCC(=O)N2CCOCC2)c2c(C)c(C)sc2n1 was read as KDM5B inh inactive.
`O=C1COc2ccc(OCc3ccc(F)cc3)nc2CN1CCOc1ccccc1` gave KDM5B inh inactive.
`CC(C)c1ccc(CC(=O)N2CCCc3ncc(C(=O)Nc4cccc(C(F)(F)F)c4)cc32)cc1` gave KDM5B inh 25µM*.
`COc1cccc(C(=O)Nc2ccc3ncnc(N4CCCCC4)c3c2)c1` gave KDM5B inh inactive.
For Cc1csc(NC(=O)Cc2ccc3ccccc3c2)n1 the results were KDM5B inh inactive.
For CCOc1ccc(CN(C)C(=O)Cn2nc(C(=O)O)c3ccccc3c2=O)cc1 the results were KDM5B inh inactive.
Screening COc1ccc(C(=O)NC2CCN(c3cnn(CC4CC4)c(=O)c3)CC2)cc1 returned KDM5B inh inactive.
FC(F)(F)c1cnc(SCc2cn3ccsc3n2)c(Cl)c1 was read as KDM5B inh inactive.
Screening O=C(NCC1Cn2cccc2C(=O)N1Cc1ccccc1)C1CC1 (centres undefined) returned KDM5B inh inactive.
For CC(C)C(NC(=O)C1CCC1)C(=O)N1CCN(c2ccccn2)CC1 (centres undefined) the results were KDM5B inh 22µM*.
Screening CCn1c(CSc2n[nH]c(-c3ccccc3)n2)nc2cc(S(=O)(=O)N(C)C)ccc21 returned KDM5B inh inactive.
`CCCCCCNC(=O)Cc1csc2nc(C)c(-c3cc(C)n(-c4ccccc4OC)n3)c(=O)n12` gave KDM5B inh 28µM*.
Cc1ccc2nsnc2c1NC(=O)c1ccc(C#N)cc1F was read as KDM5B inh inactive.
Screening COc1ccc2nc(SCC(=O)c3cc(C)n(C)c3C)[nH]c2c1 returned KDM5B inh inactive.
